Source: PubChem (several laboratories)
The list is not random: actives were taken first. Their share in the collection is about 2.4%.
APOBEC3A inh = APOBEC3A ssDNA deaminase inhibitors, primary screen, selectivity assay for APOBEC3G inhibitor project, biochemical, FAM/TAMRA oligo cleavage fluorescence; recombinant A3A, FAM/TAMRA ssDNA deamination fluorescence; inhibition, % at 20 µM; 330,000 tested, 0.41% active; AID 493011, 2011;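 active means at least 40% inhibition at 20 µM here, with at most 30% in a related deaminase screen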
Target sequence (P31941 whole entry, looked up): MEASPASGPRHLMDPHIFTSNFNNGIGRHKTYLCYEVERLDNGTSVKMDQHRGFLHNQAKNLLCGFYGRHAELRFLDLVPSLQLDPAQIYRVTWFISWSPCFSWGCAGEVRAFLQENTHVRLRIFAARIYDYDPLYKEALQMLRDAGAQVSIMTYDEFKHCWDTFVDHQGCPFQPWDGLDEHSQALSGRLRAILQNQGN
CR mimetic SO = reduction of superoxide in aged yeast, primary screen, HTS | S. cerevisiae aged cells, superoxide DHE fluorescence; hits give low values | superoxide response (% of plate mean), % at 10 µM | 330,000 tested, 0.18% active | AID 2690, 2010;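 active means superoxide response under a set limit, about three screen SD below normal, cut at about 65% in these data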;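 further: yeast aged for seven days with compound at 30 °C before DHE staining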
A3G deaminase = APOBEC3G DNA deaminase inhibitors, primary screen, biochemical, fluorescence, single-stranded DNA substrate, uHTS; DNA dC->dU-editing enzyme APOBEC-3G (Homo sapiens), Q9HC16; recombinant A3G, ssDNA deamination FAM/TAMRA fluorescence; 330,000 tested, 0.28% active; inhibition, % at 20 µM; AID 493012, 2011;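 active means inhibition of at least 40% at 20 µM, with no more than 30% in the related APOBEC3A deaminase screen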
Target sequence (Q9HC16 whole entry, looked up): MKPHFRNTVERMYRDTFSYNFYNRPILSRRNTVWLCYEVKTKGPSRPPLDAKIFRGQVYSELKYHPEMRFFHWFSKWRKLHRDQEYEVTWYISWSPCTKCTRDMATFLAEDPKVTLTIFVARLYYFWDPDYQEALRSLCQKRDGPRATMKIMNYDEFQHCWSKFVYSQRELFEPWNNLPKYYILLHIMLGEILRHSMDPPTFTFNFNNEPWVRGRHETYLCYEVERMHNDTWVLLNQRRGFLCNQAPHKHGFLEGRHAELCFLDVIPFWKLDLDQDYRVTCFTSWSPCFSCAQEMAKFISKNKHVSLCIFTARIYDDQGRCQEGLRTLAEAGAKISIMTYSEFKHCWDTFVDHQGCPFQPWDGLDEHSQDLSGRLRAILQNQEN
M18AAP inhibitor = PfM18AAP inhibitors, malaria aminopeptidase, primary screen, biochemical, QFRET, recombinant enzyme | AID 1822, 2009 | 290,000 tested, 1.2% active | inhibition, % at 7.35 µM | H-Glu-NHMec fluorogenic cleavage;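 active means inhibition above the campaign mean inhibition over all tested compounds plus 3 SD, cut at about 28% in these data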
PfGluPho inh = PfG6PD enzyme inhibitors, primary screen, biochemical, fluorescence intensity, uHTS; glucose-6-phosphate dehydrogenase-6-phosphogluconolactonase (Plasmodium falciparum 3D7); PfGluPho enzyme, NADPH resazurin-diaphorase fluorescence; 350,000 tested, 0.78% active; inhibition, % at 20 µM;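 active means inhibition reaching at least a set limit at 20 µM in the primary screen, cut at about 59% in these data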
PfGluPho conf = PfG6PD inhibitors, hit retest, confirmation, biochemical, fluorescence intensity, single concentration; inhibition, % at 20 µM; shares compounds with PfGluPho inh; recombinant PfGluPho, NADPH-diaphorase-resazurin fluorescence; 2,400 tested, 34% active;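 active means inhibition of at least 50% at 20 µM in any single replicate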
Diaph ctr 10uM = diaphorase inhibitors and chemical oxidizers, confirmation, counter-screen for P. falciparum G6PD inhibitor project, biochemical, fluorescence intensity, 10 µM NADPH | shares compounds with PfGluPho inh | diaphorase-coupled resazurin reduction, NADPH 10 uM | inhibition, % at 20 µM | 820 tested, 39% active;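 active means average inhibition reaching 50% or more with the compound at 20 µM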;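 further: resorufin red fluorescence formed as diaphorase reduces resazurin using NADPH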
Diaph ctr 30uM = diaphorase inhibitors and chemical oxidizers, confirmation, counter-screen for P. falciparum G6PD inhibitor project, biochemical, fluorescence intensity, 30 µM NADPH; shares compounds with PfGluPho inh; Diaphorase/resazurin coupled assay, resorufin fluorescence; inhibition, % at 20 µM; 820 tested, 29% active;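 active means inhibition averaging 50% or more, tested at 20 µM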
A number is an active result; i = inactive; nt = not tested or not shown.

SMILES	APOBEC3A inh	CR mimetic SO	A3G deaminase	M18AAP inhibitor	PfGluPho inh	PfGluPho conf	others
CCOc1cc(/C=N/O)ccc1OS(=O)(=O)c1ccc(C)cc1	i	i	i	i	i	nt
O=C(CC(=O)N/N=C/c1ccc(Cl)cc1Cl)NCc1ccccc1	i	i	i	i	i	nt
COc1cccc(C(=O)Nc2ccc(Cl)c(C(F)(F)F)c2)c1	i	i	i	i	65	i
Cc1ccc(NS(=O)(=O)c2ccccc2Cl)c2c1CC(C)(C)O2	i	i	i	i	109	59	Diaph ctr 10uM=i;Diaph ctr 30uM=i
Cc1onc(-c2ccccc2)c1C(=O)N/N=C/c1cc(Br)c(Br)o1	i	i	i	i	63.8	i
CN(C(=O)c1sc2nc(N3CCCC3)c3c(c2c1N)CC(C)(C)OC3)c1ccccc1	i	i	i	i	66	i
CC(=O)Nc1ccc2c(c1)Cc1cc(N3C(=O)C=CC3=O)ccc1-2	nt	nt	nt	nt	111	100	Diaph ctr 10uM=i;Diaph ctr 30uM=i
Cn1c(SCC(=O)NC(=O)Cc2ccccc2)nnc1-c1ccc(F)cc1	i	i	i	nt	i	nt
O=c1c2ccccc2nnn1-c1ccccc1[N+](=O)[O-]	nt	nt	nt	nt	i	nt
O=C(Cn1cnc2c(NC(=O)OCc3ccccc3)ncnc21)NCCN1CCOCC1	i	i	i	nt	i	nt
CCOC(=O)N1CCN(Cc2ccc3c(c2)OCO3)CC1	i	i	i	i	i	nt
CCN(CC(=O)NCc1cccs1)C(=O)c1ccc(N(C)S(=O)(=O)c2ccc(C)cc2)cc1	nt	nt	nt	nt	i	nt
COc1cc(OC)cc(C(=O)NCCCN2CCOCC2)c1	i	i	i	i	i	nt
COc1ccccc1N1CCN(C(=O)c2ccc(N(C)S(=O)(=O)c3ccccc3)cc2)CC1	i	i	i	i	i	nt
O=C1OC(c2ccccc2)(c2ccc3cc(O)ccc3c2)c2ccccc21 (stereo unspecified)	nt	nt	nt	nt	62	i
O=C(Cc1ccc(NC(=O)C2CCN(C(=O)C3CCC3)CC2)cc1)Nc1ccc(C(=O)N2CCOCC2)cc1	nt	nt	nt	nt	i	nt
COc1ccc(CCNC(=O)Cn2nnc(C(=O)Nc3cc(C)ccc3C)c2N)cc1OC	i	i	i	i	i	nt
Cn1cccc1Cc1nnc(SCC(=O)Nc2ccc3c(c2)OCO3)n1CCc1ccccc1	i	i	i	i	i	nt
COc1ccc(N2CCN(CCC(=O)c3ccc4ccccc4c3)CC2)cc1	i	i	i	i	i	nt
Cc1cc(C(=O)Nc2nnc(C(F)(F)F)s2)cs1	i	i	i	i	119	82	Diaph ctr 10uM=77;Diaph ctr 30uM=72
O=S(=O)(Cc1cccc(F)c1)c1c[nH]c2ccccc12	i	i	i	i	86	i
CCCCCCn1c(=O)n2n(c1=O)[C@@H]1CN(S(=O)(=O)c3ccc(C)cc3)C[C@]1(O)[C@@H](OC(=O)NCc1ccccc1)C2	nt	nt	nt	nt	67	i
Cc1ccc2nc(-c3ccc4c(c3)OCCO4)cn2c1	i	i	i	i	109	58	Diaph ctr 10uM=74;Diaph ctr 30uM=61
CCSc1nc(O)cc(=O)[nH]1	i	i	i	i	i	nt
Cc1ccc(N=Cc2ccc[nH]2)c(O)c1	i	i	i	i	77	i
SMILES	APOBEC3A inh	CR mimetic SO	A3G deaminase	M18AAP inhibitor	PfGluPho inh	PfGluPho conf	others
Cc1cccc(S(=O)(=O)Nc2ccc(C)c3c2OC(C)(C)C3)c1	i	i	i	i	107	i
CC(=O)Nc1ccc(NC2=C/C(=N/S(=O)(=O)c3cccs3)c3ccccc3C2=O)cc1	i	i	i	i	87	73	Diaph ctr 10uM=73;Diaph ctr 30uM=76
COc1cc(C2C3=C(COC3=O)OC(C)(C)Oc3cc4c(cc32)OCO4)cc(OC)c1OC (stereo unspecified)	nt	nt	nt	nt	i	nt
O=C1CC(Nc2ccc(N3CCOCC3)cc2)C(=O)N1c1cccc(C(F)(F)F)c1 (stereo unspecified)	i	i	i	i	i	nt
Cc1ccc(S(=O)(=O)CCC(=O)OCCOc2cccc(Br)c2)cc1	i	i	i	nt	i	nt
COc1ccc(Cl)cc1/C=N/NC(=O)c1c(-c2ccccc2)noc1C	i	i	i	i	127.5	98.9	Diaph ctr 10uM=96.2;Diaph ctr 30uM=83.3
CN1C(=O)N(CC(=O)Nc2sccc2C(N)=O)C(=O)C12CCCCC2	i	i	i	nt	i	nt
Cc1ccc(S(=O)(=O)NCCC(=O)N2CCOCC2)cc1C	i	i	i	nt	i	nt
Cc1ccc(NC(=S)NNC(=S)Nc2ccc(C)cc2)cc1	nt	nt	nt	nt	78	i
CCCc1nc2nc(C)c(NS(=O)(=O)c3ccc(C4CCCCC4)cc3)c(=O)n2[nH]1	i	i	i	i	i	nt
O=C1/C(=C/Nc2ccc3c(c2)OCO3)CCc2ccccc21	i	i	i	i	88	i
CSc1cccc(NC(=O)CCCn2c(=O)c3cccn3c3cccnc32)c1	i	i	i	i	i	nt
COc1cc(SC)ccc1C(=O)Nc1ccc2ncccc2c1	i	i	i	i	81	i
COc1cccc(NC(=S)Nc2ccc(F)cc2)c1	i	i	i	i	i	nt
O=C1OC(c2ccc(O)cc2)(c2ccccc2O)c2ccccc21 (stereo unspecified)	nt	nt	nt	nt	i	nt
Cc1ccc(/C=C/C(=O)NCc2ccc3c(c2)OCO3)o1	i	i	i	i	78	i
Cc1cccc(-n2c(=S)[nH]c3sc4c(c3c2=O)CCc2ccccc2-4)c1	i	nt	i	i	67	52	Diaph ctr 10uM=i;Diaph ctr 30uM=i
COc1cccc(/C=N/n2c(COc3ccccc3)n[nH]c2=S)c1O	i	i	i	i	i	nt
O=C(Nc1ccc(Cl)cc1)c1ccc(-n2cccn2)c([N+](=O)[O-])c1	i	i	i	i	70	i
COc1ccnc(N2CCN(c3ccc(Cl)cc3)CC2)c1C#N	i	i	i	i	i	nt
Nc1ccccc1C=C1Cc2ccccc2C1=O	nt	nt	nt	nt	i	nt
COc1ccc(OC)c(NC(=O)c2cccnc2Sc2ccccc2)c1	i	i	i	i	i	nt
